Reference: ChEMBL document CHEMBL4513216, “Probing the Open Global Health Chemical Diversity Library for Multistage-Active Starting Points for Next-Generation Antimalarials” (ACS Infect Dis, 2020)
The whole screen tested about 69,000 compounds, of which about 8,600 (12%) showed an effect of 50% or more. What follows is part of a selection rich in strong results, with near analogues and random picks from the rest.

What follows are molecules tested on Plasmodium berghei (assay: Screen against P. berghei liver stage (PbLuc), transformed with Luciferase, at 10uM). Conditions: tested at 10 uM.
Format: functional, HepG2

Row | SMILES | INHIBITION [%]
1 | CN(C)c1cncc(C2CCN(CC3(O)CCCCC3)CC2)n1 | 37.6
2 | Cc1ccc2[nH]c(C3CCN(CC(N)=O)CC3)nc2c1 | -9.51
3 | CCNC(=O)[C@@H]1C[C@H](NC(=O)c2cc(CC)n[nH]2)CN1Cc1ccsc1 | -20.5
4 | Cc1cnn(CCNCC(=O)NCc2ccccc2)c1 | 18.4
5 | CCSCc1ccc(C(=O)N2CCCN(CC(N)=O)CC2)cc1 | -40.5
6 | O=C(COCc1nc(-c2ccncc2)no1)N1CCOCC1 | 1.06
7 | Oc1nc(N2CCCC2)nc2c1CCN(Cc1cccnc1)CC2 | 24.8
8 | O=C(NCC1CCC2(CC1)OCCO2)c1ccncc1F | 57.7
9 | COc1ccccc1-n1nc(-c2ccco2)n(CC(=O)NC2CC2)c1=O | 27.6
10 | CC(C)NC(=O)CCNC(=O)Nc1ccc(-n2cncn2)c(F)c1 | -18
11 | COCCN1CCC(NC(=O)Cn2cc(C)c3ccccc32)CC1 | 17.4
12 | Cc1ncsc1-c1nnc(C2CCN(Cc3ccc(F)cc3)CC2)o1 | 35.3
13 | CN(CCNC(=O)N1CCN(Cc2ccon2)CC1)C1CCCC1 | -6.02
14 | CCN1C(=O)CCC12CCC(NC(=O)c1cc(C)on1)CC2 (stereo unspecified) | -45.5
15 | Cc1cc(C)cc(C(=O)N2CCCN(CC(N)=O)CC2)c1 | 0.348
16 | c1cnn(Cc2ccc(CN3CCC4(CCCNC4)C3)cc2)c1 (stereo unspecified) | 3.96
17 | CCn1cc(-c2cc(C(F)(F)F)nn2CCC#N)cn1 | 11.8
18 | COc1cc(C(=O)NCc2ccc3c(c2)CCCN3C)cc(OC)c1Br | 34.7
19 | CCc1cn[nH]c1C1CCN(c2cc(C)c3ccc(OC)cc3n2)CC1 | 71.1
20 | COc1ccnc(N2CCN(C(=O)c3cccc(C#N)c3)CC2)n1 | 18.2
21 | CCCN1CCC(CC(=O)N(C)C(C)c2cncs2)CC1 (stereo unspecified) | 6.33
22 | c1ccc(C2CCCN(Cc3cc4n(n3)CCNC4)CC2)cc1 (stereo unspecified) | 18.4
23 | CCN(CC)CC(=O)N1CCN(CCc2ccncc2)CC1 | 52.6

Row | SMILES | INHIBITION [%]
24 | Cc1nc(CN2CCN(C(=O)c3ccc(=O)n(C)c3)CC2)cs1 | -15.9
25 | Cc1ccc(OCc2occc2C(=O)N2C[C@@H]3C(CN(C)C)[C@@H]3C2)cc1 (stereo partly specified) | 32.2
26 | CCC1(CO)CCCN(c2ncccc2C#N)C1 (stereo unspecified) | 5.14
27 | CC(C)n1ccnc1C1CCN(c2nccc(C(F)(F)F)n2)CC1 | 11.5
28 | CN(Cc1ccncc1)C1CC2(CCN(c3ncccn3)CC2)C1 | 58.7
29 | Cc1noc(CN(Cc2ccco2)Cc2cccc3c2OCO3)n1 | 30.3
30 | Cn1nc(CN2CCCCC2)c2c1CN(C(=O)c1cccc(C#N)c1)C2 | 46.3
31 | O=C(Cc1cccc2ccccc12)N1CCC(Nc2cccnn2)CC1 | -9.76
32 | CCC(CCN)n1ccc(C(F)(F)F)n1 (stereo unspecified) | 35.2
33 | CCCSc1nn(CCN(C)C)c2nc3sc(C)c(CC)c3c(=O)n12 | 88.1
34 | CC(C)NC(=O)CC(C)NCc1ccc(F)cc1Cl (stereo unspecified) | 53.6
35 | Cc1ccc(-c2nc(C3CCN(C(=O)c4ccn(C)n4)CC3)no2)cn1 | -26.7
36 | COc1ncccc1CNC(=O)N(Cc1ccc(F)cc1F)C1CC1 | 48.2
37 | COc1ccccc1CC(=O)N1CCCC(c2cc(C)[nH]n2)C1 (stereo unspecified) | -24.2
38 | CC(C)n1cnnc1CNC(=O)c1cnn(Cc2ccccc2)c1 | -24.4
39 | Cc1nn(C)c(N2CCOCC2)c1CNCc1ccc(C(C)O)cc1 (stereo unspecified) | 43.2
40 | Cc1cccc(CNc2cncc(-n3cccn3)n2)c1 | 47.6
41 | CSc1ccc(-n2nnc(C(=O)O)c2-c2ccccn2)cc1 | 36.2
42 | O=c1[nH]cnc2[nH]c(N3CCOCC3)nc12 | 31.8
43 | OCCOCc1ncn2c1CN(Cc1cccs1)CCC2 | 21.8
44 | COC(=O)N1CC2=CC(C)(C)COc3ccc(OC)c(c32)C1 | 63.1
45 | Cc1ccc(CN2CCC3(CC2)CC(N2CCN(C)CC2)CO3)s1 (stereo unspecified) | 47.4
46 | Cc1nc(CN2CCN(C(=O)CCc3cccnc3)CC2)no1 | 65.2

Row | SMILES | INHIBITION [%]
47 | CC(CCc1ccccc1)NC(=O)CNCCCN1CCOCC1 (stereo unspecified) | 32.7
48 | c1ccc(NCc2cccc(OCCN3CCOCC3)c2)nc1 | -8.25
49 | CCC[C@@H]1CN(Cc2c[nH]nc2-c2ccc(F)cc2)C[C@H]1NS(C)(=O)=O | 27.4
50 | CS(=O)(=O)N1CCCC12CCCN(C(=O)c1ccc3c(c1)OCO3)C2 (stereo unspecified) | -1.15
51 | CCN(CC)C1COc2c(cc(Br)c(C)c2C)C1=O (stereo unspecified) | 47.1
52 | O=C(NC1CC2(CCN(CCO)CC2)c2ccccc21)c1ccsc1 (stereo unspecified) | 27.5
53 | CCCNC(=O)c1ccc(S(=O)(=O)NCC2(O)CCCNC2)cc1 (stereo unspecified) | 43.4
54 | c1ccc(OC[C@]23COC[C@H]2CN(c2ncccn2)C3)nc1 | 31.9
55 | Nc1nc2c(c(NCC(c3cccnc3)N3CCOCC3)n1)CCNC2 (stereo unspecified) | 23.1
56 | COC(=O)CSCc1noc(-c2ccc(Cl)cc2)n1 | 46.6
57 | Cc1c(C(=O)N2CCCC(C(=O)c3nccn3C)C2)c[nH]c(=O)c1C#N (stereo unspecified) | 25.1
58 | COc1ccccc1CC(=O)N1CCC(NCc2ccccn2)CC1 | 46.3
59 | CN(Cc1cccc(F)c1)C(=O)c1cc2c([nH]c1=O)CCCC2=O | 8.535
60 | O=C(Cc1ccc2c(c1)OCC2)Nc1nn[nH]n1 | 23.1
61 | CC(Oc1ccccc1)C(=O)N1CCCN(Cc2cscn2)CC1 (stereo unspecified) | 27.25
62 | COCC1N(C(=O)N2CCOCC2)C2CCC1(O)CC2 (stereo unspecified) | 33.6
63 | O=C(CCN1CCCCO1)NCc1cn2c(n1)SCC2 | 78.4
64 | Cc1nc(CN2CCC3(CCCN(Cc4cnn(C)c4)C3)C2=O)cs1 (stereo unspecified) | -0.912
65 | CCc1cc(N2CCC(Nc3ccc4nnc(C)n4n3)CC2)ncn1 | 46.4
66 | CCOc1cccc(CCNC(=O)Cc2ccccc2O)n1 | 20.1
67 | O=S(=O)(c1ccccc1Br)N1CCC2(CC1)OCCS2 | 0.325
68 | COc1ccc(CN(C)[C@@H]2CN(C(=O)c3cccnc3)C[C@H]2O)cc1 | 52
69 | CC(O)c1cn(Cc2ccc(Cl)cc2)nn1 (stereo unspecified) | 24.7

Row | SMILES | INHIBITION [%]
70 | Cc1ccc(-c2nc(CN3CCn4c(nnc4C4CC4)C3)no2)cc1 | 24.7
71 | CC1c2ncc(Cn3cccn3)n2CCN1Cc1ccc(F)cc1 (stereo unspecified) | 54.8
72 | CS(=O)(=O)N1CC[C@H]2O[C@H](C(=O)NCCc3ccccn3)CC[C@H]21 | 54.7
73 | CCOc1cccc(C2CC(=O)NCc3nc(N)sc32)c1 (stereo unspecified) | 42.2
74 | Cc1ccc(F)cc1S(=O)(=O)NCc1[nH]ncc1Br | 1.62
75 | CCc1ccc(-n2nnc(C(=O)O)c2-c2ccncc2)cc1 | 6
76 | COCc1ccc(CN2CCC(O)(Cn3ccc4ncccc43)CC2)o1 | 38.7
77 | Cc1ccccc1C(C(=O)NCCS(C)(=O)=O)N(C)C (stereo unspecified) | 22.6
78 | CC(=O)N1CCCN(C(=O)NCc2ccc(Cl)s2)CC1 | 25.6
79 | O=C(C1CC(=O)N(C2CC2)C1)N1CCC(Oc2ccccc2Cl)CC1 (stereo unspecified) | -6.88
80 | Fc1ccccc1CN1C[C@@H]2CN(Cc3cccnc3)CCO[C@@H]2C1 | 27.5
81 | Cc1nc(CN2CCN(C(=O)C(c3ccccc3C)N(C)C)CC2)no1 (stereo unspecified) | 6.66
82 | Cc1ccc2c(c1)CCCN2C(=O)c1cncc(Br)c1 | 6.88
83 | COc1cc(CN(C)C(=O)Cc2c(C)nn(C)c2C)ccc1OC(F)F | 93.4
84 | O=c1[nH]ncc(NCCOc2ccc3c(c2)OCO3)c1Cl | 20.3
85 | CC/C=C(\C)CN1CCC(CNC(=O)c2c[nH]c(=O)c(Cl)c2)C1 (stereo unspecified) | 63.8
86 | Cc1ccc(OCC(O)CN2CCC(Cn3cccn3)CC2)cc1 (stereo unspecified) | 28.5
87 | c1cncc(CN2CCc3c(CNc4nccs4)n[nH]c3C2)c1 | 33
88 | O=C(O)C1c2nc[nH]c2CCN1Cc1ccccc1-c1ccccc1 (stereo unspecified) | 12.7
89 | CCn1nc(C)cc1C(=O)NCc1nc(C)no1 | 17.5
90 | Fc1cccc(CN2CCC(c3cc4ncccc4cn3)CC2)c1F | 52.7
91 | Fc1ccc(-c2cnc(CN3CCOC(Cn4cccn4)C3)o2)cc1 (stereo unspecified) | -21.8
92 | CN1CCN(Cc2cn3c(n2)CN(Cc2cccnc2)CC3)CC1 | 30.7

Row | SMILES | INHIBITION [%]
93 | CC1=NC2(CCN(CC(C)c3ccccc3)CC2)C(=O)N1 (stereo unspecified) | 14
94 | O=C(C1CC1)N1CC[C@H]2[C@@H]1CCC(=O)N2c1ccccc1 | 12.1
95 | CSCCNc1ccc(C(=O)N(C)Cc2ccc3ccccc3n2)cn1 | 56.1
96 | CN1CCN(Cc2nc3ccccc3[nH]2)[C@H]2CS(=O)(=O)C[C@H]21 | -1.64
97 | Cc1ncc(-c2ccnc(NCCO)n2)c(C2CCCCC2)n1 | 79.7
98 | Cc1nc(CN2CCOCC3(CCN(c4cccnc4)CC3)C2)cs1 | 14.4
99 | CCC(=O)NCC(=O)NCC1(c2c(F)cccc2F)CCCC1 | -3.59
100 | Cc1nc(CCN)cc(N2CCC(O)(c3ccc(Cl)cc3)CC2)n1 | 80.8
101 | N#Cc1ccc(CN(CCF)Cc2cccc(F)c2)cc1 | 37.9
102 | CCC(OC)C(=O)NCC1CCN(c2cnn(C)c(=O)c2)CC1 (stereo unspecified) | -0.275
103 | CC(=O)Nc1cccc(OCCNC(=O)N(C)Cc2ccccc2)c1 | 80.8
104 | COC1CCN(c2ccc(NC(=O)C3CC3)cc2C(F)(F)F)CC1 | 95.8
105 | Cc1nn(C)c(C)c1-c1nc2cc(S(=O)(=O)N3CCCC3)ccc2n1C | -28
106 | COc1ccc(NC(=O)CCNc2ncccn2)cn1 | 61
107 | N[C@H]1CN(S(=O)(=O)N2CCCC2)C[C@@H]1c1ccccc1 | 44.2
108 | COc1cc(C(C)=O)ccc1OC12CCCN(CC1)C2 (stereo unspecified) | 47.7
109 | COCC1c2nnn(CC3CC3)c2CCN1C(=O)c1ccnnc1 (stereo unspecified) | -16.2
110 | CNc1cc2c(nn1)CCN(C(=O)c1ccoc1)C2 | 51.3
111 | CCC(CO)N(CC=C(C)C)Cc1ccsc1 (stereo unspecified) | 55
